Results reported in PubChem BioAssay (NCI).
This is part of a sample that, as a whole, favours compounds with a hit. Of some 83,000 tested, about 20% had one in any assay.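 Cell lines were cultured in 96-well plates, exposed to a single compound concentration, and assessed for percent growth 48 hours later.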 Activity calls are given as the source filed them. Rule for the calls: active = growth percent below 10; inactive = the rest.

test system: MDA-MB-468 breast; assay: NCI-60 one-dose screen, 48 h (100 = growth as untreated, 0 = no growth, -100 = all killed); details: 10 µM unless noted

Row | SMILES | growth
1 | C=CCOc1ccc2c(c1)CC[C@@H]1[C@@H]2CC[C@@]2(C)[C@H]1CC[C@]2(C)O | 81.2% (inactive)
2 | CCOC(=O)c1ccc(-c2ccc3cc(OC)ccc3c2)nc1C | 119% (inactive)
3 | COc1ccc(Cc2cnc(N)nc2N)cc1OC | 104% (inactive)
4 | COc1ccc(C(=O)C2C(c3ccc(OC)cc3)CN(C)C23C(=O)Nc2ccccc23)cc1 (stereo not given) | 95.4% (inactive)
5 | NS(=O)(=O)c1ccc(-n2ncc3c(=O)[nH]c(CN4CCN(c5cc6c(cc5F)c(=O)c(C(=O)O)cn6C5CC5)CC4)nc32)cc1 | 95.4% (inactive)
6 | NS(=O)(=O)c1ccc(CCN2C(=O)/C(=C\c3ccccc3)C=C2c2ccc(Cl)cc2)cc1 | 103% (inactive)
7 | O=C(/C=C(O)/C=C/c1cccc2[nH]ccc12)/C=C/c1cccc2[nH]ccc12 | 67.8% (inactive)
8 | CC(=O)n1cc([C@H]2CC[C@H](c3cn(C(C)=O)c4ccccc34)c3c2[nH]c2ccccc32)c2ccccc21 | 92.9% (inactive)
9 | Cn1cc(-c2ccc3occ(-c4cccc(-c5ccncc5)c4)c3n2)cn1 | 4.07% (active)
10 | O=[N+]([O-])c1ccc(-c2cc3c(Nc4ccc(Cl)c(C(F)(F)F)c4)ncnc3s2)cc1 | -10.2% (active)
11 | O=c1[nH]c(=O)n(C2C[C@H](O)[C@@H](CO)O2)cc1C(F)(F)F (stereo not given in full) | 117% (inactive)
12 | COc1cccc(C2C3=C(COC3=O)N(CCO)c3cc4c(cc32)OCO4)c1 (stereo not given) | -36.3% (active)
13 | NC(=O)c1ccc[n+]([C@@H]2O[C@H](COP(=O)([O-])OP(=O)(O)OC[C@H]3O[C@@H](n4cnc5c(N)ncnc54)[C@H](O)[C@@H]3O)[C@@H](O)[C@H]2O)c1 | 122% (inactive)
14 | CCCCCC(=O)N1c2ccccc2NC2=C(C(=O)CC(c3ccc(OC)c(OC)c3)C2)C1c1ccc(C(F)(F)F)cc1 (stereo not given) | 14.2% (inactive)
15 | O=c1[nH]ccc2c(S(=O)(=O)N3CCCNCC3)cccc12 | 15.9% (inactive)
16 | O=C(CCc1nc2sc3c(c2c(=O)[nH]1)CCC3)NCc1cn(-c2ccccc2)nc1-c1ccccc1 | 83.6% (inactive)
17 | Cc1cc(C(=O)Nc2ccc(SC#N)cc2)c(C)o1 | 96.1% (inactive)
18 | CCN(CC)S(=O)(=O)c1ccc(-c2nc(C(Cl)Cl)nc3cc(-c4ccc(F)cc4)nn23)cc1 | -31.9% (active)
19 | COc1cc(C2CC(c3ccc(Cl)cc3)=NN2C(C)=O)ccc1Oc1nc2c(c(=O)n(C)c(=O)n2C)n1C (stereo not given) | 76.6% (inactive)
20 | CCCCCc1ccc(S(=O)(=O)Nc2cccc(-c3csc(NC(=O)CNCCN(C)C)n3)c2)cc1 | 82.9% (inactive)

Row | SMILES | growth
21 | COc1cc(CN2CCO[C@H](COc3cccc(F)c3)C2)ccc1Cl | 11.4% (inactive)
22 | O=C1/C(=C/c2cccc3cnccc23)Cc2cc(F)ccc21 | 65.2% (inactive)
23 | OCCNc1nc(NCCO)nc(Nc2ccc(C3=NN(c4cc(Cl)cc(Cl)c4)C(c4ccc(C(F)(F)F)cc4)C3)cc2)n1 (stereo not given) | 39.7% (inactive)
24 | C[C@]12CC[C@@H]3c4ccc(O)c([N+](=O)[O-])c4CC[C@H]3[C@@H]1CC[C@@H]2NS(=O)(=O)c1ccc(C(F)(F)F)cc1 | 25.2% (inactive)
25 | CC1(C)CC[C@]2(C(N)=O)CC[C@]3(C)C(=CC[C@@H]4[C@@]5(C)C/C(=C/c6ccncc6)C(=O)C(C)(C)[C@@H]5CC[C@]43C)[C@@H]2C1 | -25.2% [100 µM] (active)
26 | Nc1nc(=S)c2ncn(C3OC(COP(=O)(O)O)C(O)C3O)c2[nH]1 (stereo not given) | 4.34% (active)
27 | COc1cc(NC(=O)c2cc3ccccc3nc2Nc2ccc(F)cc2)cc(OC)c1OC | -0.996% (active)
28 | Cc1ccnc(NC(c2ccccc2)c2ccc3cccnc3c2O)c1 (stereo not given) | 24.9% (inactive)
29 | C/C(=C\CCc1ccoc1)CC/C=C(\C)CCCNc1ccc(F)cc1 | 89.8% (inactive)
30 | COc1cc(C2C3=C(COC3=O)Nc3c2ccc2c3CCCC2)cc2c1OCO2 (stereo not given) | -6.39% (active)
31 | N#Cc1c(O)c2c(c(O)c1C#N)C(=O)c1ccccc1C2=O | 7.71% (active)
32 | Nc1nc2c(s1)CCc1c-2c(Br)n(Cc2ccccc2)c1Br | 33.4% (inactive)
33 | COc1cc2nc(NC3CCCC3)nc(NC3CCN(C(C)C)CC3)c2cc1OC | 45.4% (inactive)
34 | Cc1ccc2c(Cn3cc(CSc4nc5ccccc5o4)nn3)cc(=O)oc2c1 | 113% (inactive)
35 | Cc1cc(-c2ccc3nc(N)sc3c2)nc2ccc3[nH]ncc3c12 | 5.34% (active)
36 | COc1ccc(CCN2C(=O)CCSC2=S)cc1OC | 19.8% (inactive)
37 | Cn1/c(=N\N=C\c2ccccc2OCCO)sc2ccccc21 | 103% (inactive)
38 | O=C(O)c1nn(-c2ccc(Cl)cc2)nc1N1CCCC1 | 86% (inactive)
39 | O=S(=O)(NCCNc1nccc(-c2c(-c3cccc(O)c3)nc3occn23)n1)c1ccc(Cl)cc1 | 97.9% (inactive)
40 | COc1cc2cc(CN3CCN(c4nccc(-c5ccc6ccccc6c5)n4)CC3)c(=O)[nH]c2cc1OC | 51.4% (inactive)
